An excerpt weighted towards active compounds, which were near 12% of everything screened.
G9a inh: blocks human histone lysine methyltransferase G9a; Q96KQ7; G9a H3K9 monomethylation, AlphaScreen, 2 h; Potency, µM (titrated, usually from 102 µM), for inactives: top-dose activity, negative = inhibition, hits mostly inhibitors; 8.8% of 350,000 active; AID 504332; note: % is set by controls: 0 for no effect and ±100 for the full control effect; nearly all actives have a fitted effect of over 75% in size
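G9a (20 nM) preincubated 15 min RT with compounds, then 500 nM biotinylated H3K9 peptide and 20 uM SAM added; 2 h RT reaction. Monomethyl-H3K9 product detected by AlphaScreen with anti-H3K9me1 antibody, streptavidin donor and anti-rabbit IgG acceptor beads.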
HP1b chromo inh: HP1-beta chromodomain-methylated histone interaction inhibition | P83916 | AlphaScreen HP1-beta / biotin-H3K9me3 peptide binding | Potency, µM (highest dose often 114 µM), for inactives: at the top dose activity change, negative = inhibition, most hits filed as inhibitors | 0.56% of 390,000 active; note: nearly all actives have a fitted effect of over 70% in size
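Compound inhibition of the preformed complex between 50 nM HP1-beta and 50 nM biotinylated H3K9me3 peptide was read by AlphaScreen. Buffer was PBS pH 7.4 with 0.01% Tween-20. Incubations ran 30 min at room temperature, with 10 ug/mL donor/acceptor beads.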
BAZ2B inh: inhibitors of human BAZ2B bromodomain | Potency, µM (titrated, usually from 114 µM), inactives show top-dose activity change, negative = inhibition, most hits filed as inhibitors | AlphaScreen BAZ2B-H3K14Ac peptide displacement | 4.4% of 360,000 active | AID 504333 | Q9UIF8; note: % is set by controls: 0 for no effect and ±100 for the full control effect; nearly all actives have a fitted effect of over 60% in size
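BAZ2B (50 nM) with biotin-H3(5-23)K14Ac peptide (50 nM) in PBS pH 7.4, 0.01% Tween-20, preformed 30 min, then compound 30 min at room temperature; top concentration 110uM. AlphaScreen streptavidin donor/nickel chelate acceptor beads (10 ug/mL final), 20 min dark, signal read.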
Sfp inh: inhibitors of Bacillus subtilis Sfp phosphopantetheinyl transferase; 3.5% of 310,000 active; Potency, µM, without a hit: largest response in the series, negative = inhibition, hits mostly inhibitors; Biochemical Sfp PPTase activity, qHTS; Q9F4F7;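 note: the enzyme is Sfp with the accession as filed and its product quenches rhodamine fluorescence; 0% = enzyme reaction without inhibitor and -100% = no enzyme wells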
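Fluorescence-quenching assay with 15 nM Sfp, 5 uM rhodamine-CoA and 12.5 uM BHQ-2-labelled ybbR peptide in pH 7.6 Hepes/MgCl2 buffer. Enzyme was pre-incubated with compound for 15 min at room temperature. Rate was taken from the 30-min fluorescence change (525/598 nm).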
L3MBTL1 inh: L3MBTL1 (human) inhibition. AID 485360. Potency, µM (doses to about 57.1 µM), for inactives: at the top dose activity, negative = inhibition, most hits filed as inhibitors. 0.66% of 230,000 active. Q9Y468. AlphaScreen L3MBTL1–H3K9me1 peptide binding; note: % is set by controls: 0 for no effect and ±100 for the full control effect; nearly all actives have a fitted effect of over 60% in size
Target sequence (Q9Y468 whole entry, looked up): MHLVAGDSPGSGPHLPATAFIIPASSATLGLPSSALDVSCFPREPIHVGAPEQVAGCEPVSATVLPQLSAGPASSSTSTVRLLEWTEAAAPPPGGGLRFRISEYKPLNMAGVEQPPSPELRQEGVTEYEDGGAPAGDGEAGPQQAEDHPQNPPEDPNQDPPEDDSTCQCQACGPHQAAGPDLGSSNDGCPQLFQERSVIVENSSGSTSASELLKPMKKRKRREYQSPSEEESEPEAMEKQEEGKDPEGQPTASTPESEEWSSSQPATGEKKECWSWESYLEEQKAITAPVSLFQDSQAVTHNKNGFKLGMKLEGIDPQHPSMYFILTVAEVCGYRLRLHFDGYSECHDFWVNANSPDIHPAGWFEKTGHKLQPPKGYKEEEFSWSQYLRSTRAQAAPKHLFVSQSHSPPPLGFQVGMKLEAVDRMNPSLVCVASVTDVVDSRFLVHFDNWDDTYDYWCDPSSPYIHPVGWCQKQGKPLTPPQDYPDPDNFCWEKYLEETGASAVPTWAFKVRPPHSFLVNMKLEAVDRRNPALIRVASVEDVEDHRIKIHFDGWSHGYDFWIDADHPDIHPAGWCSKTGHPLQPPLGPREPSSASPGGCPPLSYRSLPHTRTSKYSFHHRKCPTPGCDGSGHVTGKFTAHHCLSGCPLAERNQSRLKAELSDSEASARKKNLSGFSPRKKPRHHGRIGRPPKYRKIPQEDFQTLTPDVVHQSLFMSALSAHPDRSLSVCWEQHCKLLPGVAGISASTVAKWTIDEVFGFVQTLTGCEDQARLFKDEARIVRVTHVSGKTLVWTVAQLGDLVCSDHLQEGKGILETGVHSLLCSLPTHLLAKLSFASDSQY
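AlphaScreen assay: L3MBTL1 (50 nM final) was preincubated 30 min at room temperature with biotinylated H3(1-15)K9me1 peptide (75 nM final), then 30 min with library compounds; streptavidin donor and nickel chelate acceptor beads (10 ug/mL final) added, 30 min dark.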
JMJD2A Tudor inh: JMJD2A Tudor domain (human) inhibition; AlphaScreen JMJD2A-Tudor / H3K4me3 peptide binding; Potency, µM (top dose mostly 114 µM), for inactives: at the highest dose activity change, negative = inhibition, actives largely listed as inhibitors; 4.4% of 390,000 active; note: % is set by controls: 0 for no effect and ±100 for the full control effect; nearly all actives have a fitted effect of over 50% in size
The depositor's hits bear a star; ? = inconclusive; . = no result shown; ! = a repeat was not active; [ ] = another dose, or the depositor's remark. Calls come from the whole dose curve; as a rule, active = well fitted curve in the direction sought with a large enough effect; inconclusive = small, poorly fitted or top-dose-only effect, or another doubt; inactive = no such curve, though single readings can be large; an effect the other way counts as inactive or inconclusive. Potency is the fitted concentration of half-maximal effect.

SMILES	G9a inh	HP1b chromo inh	BAZ2B inh	Sfp inh	L3MBTL1 inh	JMJD2A Tudor inh
Nc1cccc(-n2nncc2-c2ccc(Cl)cc2)c1	?	.	.	7%	-9%	.
C=CC[C@@H]1/C=C(\C)C[C@H](C)C[C@H](OC)[C@H]2O[C@@](O)(C(=O)C(=O)N3CCCC[C@H]3C(=O)O[C@H](/C(C)=C/[C@@H]3CC[C@@H](O)[C@H](OC)C3)[C@H](C)[C@@H](O)CC1=O)[C@H](C)C[C@@H]2OC	-33%[12.7 µM]	.	.	11%	.	.
Cc1cc(C)cc(NC(=O)c2cc(C)nc3c2c(C)nn3-c2ccccc2)c1	-8%[59 µM]	30%	5%[57.1 µM]	.	.	1%
CN(C)CCNc1ncnc2c1sc1nc(N3CCCC3)c3c(c12)CC(C)(C)OC3	?	-21%	?	-9%	?	?
CSc1nsc(/C=C/Nc2cccc(Cl)c2)c1C#N	10µM*	-12%	?	-1%	.	?
O=C(O)/C=C/C(=O)Nc1ccc(O)cc1	.	?	-8%	-23%	?	?
CCOc1ccc(CCNC(=O)Cn2ccc3cc(S(=O)(=O)N4CCCCC4)ccc32)cc1	?	26%	-19%	.	.	-10%
O=C1NCCNC(=O)c2ccccc2OCCOc2ccccc21	-7%[59 µM]	29%	-1%	18%	4%	-7%
COc1cccc(CN2CCNC(=O)C2CC(=O)NCc2cn3ccccc3n2)c1OC (configuration not stated)	?	25%	-18%	-2%	-1%	-3%
Cc1cc(-n2c(C)cc(C(=O)CN3C(=O)NC4(CCCCCC4)C3=O)c2C)no1	18%[2.33 µM]	7%	?	8%	-9%	-21%
O=C1ON=C(c2ccccc2)/C1=C/c1ccc(-c2ccccc2[N+](=O)[O-])o1	7.1µM*	50µM*	22µM*	?	?	28µM*
O=C1CN(/N=C/c2ccc(-c3ccc([N+](=O)[O-])cc3)o2)C(=O)N1	4%[59 µM]	.	.	89µM*!	.	.
O=C(Cn1c(=O)n(-c2ccccc2)c(=O)c2c3c(sc21)CCCC3)Nc1cccc(F)c1	2%[59 µM]	31%	0%	.	.	4%
C=CCn1c(-c2ccc(C)cc2)nc2ccccc21	21%	34%	-4%	7%	.	5%
COCc1nnc(NC(=O)c2ccccc2[N+](=O)[O-])s1	20µM*	3%	6%	-15%	-3%	-9%
O=C(NCc1ccccc1)C1CC(=O)N(C2CCCCCC2)C1 (configuration not stated)	-6%[59 µM]	43%	-14%	16%	.	-9%
COc1ccccc1-n1c(=O)n(C)c2c(C(N)=O)nc(-c3cc(OC)c(OC)c(OC)c3)nc21	25%[59 µM]	17%[57 µM]	9%	.	.	-20%
COc1ccccc1CNC(=O)c1ccc(-c2ccccc2Cl)o1	28µM*	66%	?	?	2%	-3%
CN(CCc1ccccn1)Cc1ccc(Cl)cc1Cl	-20%[0.0925 µM]	?	50µM*	?	3%	20µM*
COc1ccc(CNc2ccnc(-c3ccc4c(c3)OCO4)n2)c(OC)c1	-30%[0.501 µM]	.	.	45µM*	.	.
COC(=O)c1ccc(Cn2nnc3sc4c(c3c2=O)CCC(C)C4)cc1 (configuration not stated)	2%[59 µM]	30%	?	.	.	5%
Cn1c(Cn2c3ccccc3c3ccccc32)n[nH]c1=S	7.9µM*	23%	-4%	12%	1%	-10%
COc1ccc(C)cc1N(C(=O)c1ccc(C#N)cc1)C1=NC(C)(C)CS1	28µM*	29%	-20%	-5%	.	0%
COCCN1CCn2c(nc3cc([N+](=O)[O-])ccc32)C1	35µM*	60%	-24%	16%	.	-3%[11.4 µM]
Cc1ccc(S(=O)(=O)N2CCN(C(=O)COC(=O)c3ccc(Br)o3)CC2)c(C)c1	24%[2.33 µM]	1%	7%	.	2%	-23%
COC(=O)c1c(NC(C)=O)sc(C(=O)N2CCOCC2)c1C	29%	-12%	-1%	-6%	.	-4%
Cc1ccc(S(=O)(=O)Nn2c(C)ccc2C)cc1	-10%[2.33 µM]	0%	?	56µM*	.	50µM*

Source: PubChem BioAssay (National Center for Advancing Translational Sciences (NCATS))
